Measurements from PubChem BioAssay AID778 (Sanford-Burnham Center for Chemical Genomics, 2007).
The whole screen tested about 96,000 compounds, of which about 20,000 (21%) were called active.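 The calls were made as follows: active = CYP2C19 inhibition above a set limit at 5 µM in the primary screen (cut at about 50% in these data); inactive = the rest.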 These entries were drawn from the full list.

target: Cytochrome P450 2C19 (Homo sapiens) (UniProt P33261); assay: blockers of cytochrome P450 2C19 activity – biochemical, luminescence, ADME assay, primary screen (AID 778); details: CYP2C19 Supersomes, luciferin-H EGE luminescence, 30 min; at 5 µM; stronger effect = higher value;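 also: plate controls were negative control wells for no effect and 2.5 mM tranylcypromine positive control for full effect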
Sequence (P33261 whole entry, looked up): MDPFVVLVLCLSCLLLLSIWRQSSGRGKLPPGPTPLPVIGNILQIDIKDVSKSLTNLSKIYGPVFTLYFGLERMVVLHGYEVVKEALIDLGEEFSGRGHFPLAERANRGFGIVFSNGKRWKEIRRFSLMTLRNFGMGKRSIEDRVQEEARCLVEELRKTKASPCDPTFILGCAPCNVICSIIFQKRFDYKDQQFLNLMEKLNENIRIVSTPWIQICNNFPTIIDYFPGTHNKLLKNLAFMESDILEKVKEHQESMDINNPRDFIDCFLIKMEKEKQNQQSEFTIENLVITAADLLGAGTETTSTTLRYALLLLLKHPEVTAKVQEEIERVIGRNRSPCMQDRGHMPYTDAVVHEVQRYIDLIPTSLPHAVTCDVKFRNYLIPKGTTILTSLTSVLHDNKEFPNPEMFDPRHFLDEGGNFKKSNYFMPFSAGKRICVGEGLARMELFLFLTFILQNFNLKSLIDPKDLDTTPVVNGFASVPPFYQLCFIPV

| SMILES | inhibition |
| --- | --- |
| COc1cc(C(=O)OC(C)C(=O)NCC2CCCCC2)cc(NC(=O)c2ccco2)c1OC (stereo not drawn) | 38.3% (inactive) |
| CCCn1c(SCC(=O)c2ccc3c(c2)OCCO3)nnc1C(C)C | 16.5% (inactive) |
| Cc1[nH]n(-c2cccc(Cl)c2)c(=O)c1-c1ccc(Cl)cc1 | -13.5% (inactive) |
| CN1C(=O)c2ccc(NC(=O)c3c(F)c(F)c(F)c(F)c3F)cc2C1=O | -11.8% (inactive) |
| Nc1nnc(SCCN2C(=O)c3ccccc3S2(=O)=O)s1 | 29% (inactive) |
| O=C(Nc1cc2ccccc2oc1=O)C1CCCCC1 | 0.3% (inactive) |
| Cc1cc(=O)[nH]c(SCC(N)=O)c1C#N | -8.9% (inactive) |
| Cc1ccc(NC(=O)C(C)c2cccc(C(=O)c3ccccc3)c2)cc1 (stereo not drawn) | 92.1% (active) |
| CCC(C)OC(=O)C(C)Oc1ccc(-c2ccccc2)cc1 (stereo not drawn) | 0.6% (inactive) |
| CCC(C(=O)Nc1ncccn1)(C(F)(F)F)C(F)(F)F | -8.1% (inactive) |
| CCn1c(SCC(=O)Nc2nc3ccc(OC)cc3s2)nnc1-c1ccoc1C | 51% (active) |
| O=C(CCSCCc1ccccn1)Nc1nccs1 | 82.6% (active) |
| CCn1c(Cc2cccs2)nnc1SCC(=O)c1ccc(C)cc1 | 94.1% (active) |
| COc1cccc(-c2nnc(SCCOc3ccc4c(C)cc(=O)oc4c3)o2)c1 | -15.6% (inactive) |
| CC1CCCCC1NC(=O)CCS(=O)(=O)c1cccc2nonc12 (stereo not drawn) | 27.7% (inactive) |
| CCS(=O)(=O)N1CCCC(C(=O)NCCCN(C)Cc2ccccc2)C1 (stereo not drawn) | -3% (inactive) |
| O=C(c1ccco1)N1CCN(C(=O)C2CC(c3ccc(F)cc3)=NO2)CC1 (stereo not drawn) | 5.3% (inactive) |
| O=C(CNC(=O)c1cc2c(s1)CCC2)Nc1ccccc1Br | 7% (inactive) |
| O=C(Nc1cccc(Cl)c1)Nc1nnc(-c2ccccc2)o1 | 12.7% (inactive) |
| N#Cc1cccc(CSc2nnc(CCCO)n2-c2ccccc2)c1 | 8.4% (inactive) |
| CC(C)(CNC(=O)c1cc(=O)[nH]c2ccccc12)N1CCOCC1 | 4.2% (inactive) |

| SMILES | inhibition |
| --- | --- |
| COc1ccc(-n2nc3c(c2NC(=O)Cc2cccc(C)c2)CS(=O)C3)cc1 (stereo not drawn) | 76.9% (active) |
| CN(C)CCCNC(=O)c1ccc2[nH]c3ccccc3c2c1 | 10.5% (inactive) |
| C=CCn1c(=S)[nH]c2nc3c(cc2c1=O)COC(C)(C)C3 | 41.9% (inactive) |
| NC(CSC12CC3CC(CC(C3)C1)C2)C(=O)O (stereo not drawn) | 12.9% (inactive) |
| COC(=O)c1c(NC(=O)c2cccs2)sc2c1CCCC2 | 29.6% (inactive) |
| CCn1c(CSc2ncccn2)nnc1SCC(=O)N1c2ccccc2CC1C (stereo not drawn) | 18.8% (inactive) |
| Cc1cc(C(=O)N2CCN(c3ccccn3)CC2)c(C)o1 | 56.8% (active) |
| Cn1nc(C(F)(F)F)c(C(=O)Nc2cccc(C(F)(F)F)c2)c1SCc1ccc(Cl)cc1 | 87.4% (active) |
| Cc1cc(/C=C2/SC(=O)N(CC(=O)OC(C)C)C2=O)c(C)n1C | 1.6% (inactive) |
| O=C(Cn1cnc2c(nnn2-c2ccccc2)c1=O)N1CCC(Cc2ccccc2)CC1 | 43.2% (inactive) |
| COc1cccc(NC(=O)C(C)Oc2ccccc2)c1 (stereo not drawn) | 79.9% (active) |
| CCCCC(=O)N1CC2(C)CN(C(=O)CCCC)CC(C)(C1)C2=O | -1.6% (inactive) |
| c1ccc2[nH]c(NCCN3CCOCC3)nc2c1 | 7.5% (inactive) |
| Cc1noc(C)c1CSc1nc2cc(S(=O)(=O)N3CCOCC3)ccc2o1 | 63.9% (active) |
| COc1ccccc1N1CCN(C(=O)c2ccc(S(=O)(=O)N3CCCCC3)cc2)CC1 | 28.3% (inactive) |
| COC(=O)c1ccc(CSc2nncn2C)cc1 | 39.9% (inactive) |
| O=C(O)C1CCCN(S(=O)(=O)c2cccc3cccnc23)C1 (stereo not drawn) | -11.3% (inactive) |
| O=c1c2c(nc3nc[nH]n13)CCC2 | -17.9% (inactive) |
| CCOC(=O)Nc1ccc2c(c1)N(C(=O)CN1CCN3CCCC3C1)c1ccccc1CC2 (stereo not drawn) | 18.2% (inactive) |
| O=C(NCc1ccco1)c1ccc(CS(=O)(=O)Cc2ccc(F)cc2)o1 | 42.4% (inactive) |
| CC(=O)Nc1nc(C)c(Cc2ccccc2)c(=O)[nH]1 | 6.3% (inactive) |

| SMILES | inhibition |
| --- | --- |
| O=C(CCC(=O)N1CCN(S(=O)(=O)c2ccccc2)CC1)NC1CCCc2ccccc21 (stereo not drawn) | 17.7% (inactive) |
| CCC(C)NC(=O)c1cc(Cl)ccc1OC (stereo not drawn) | 22% (inactive) |
| COC(=O)c1ccc(COC(=O)c2c(C)nn(Cc3ccccc3Cl)c2Cl)o1 | 90.5% (active) |
| CCN(Cc1ccccc1)C(=O)CSc1nc(C)cc2c1C(=O)OC2 | 72.3% (active) |
| Cc1cccc(N=C2NC(=O)CS2)c1C | 7.4% (inactive) |
| Cc1cccc(-n2c(N)cc(=O)nc2SC(C)C(=O)NC2CCCCC2)c1 (stereo not drawn) | 12.9% (inactive) |
| CCOC(=O)C1Sc2[nH]c(=O)sc2C(c2ccc(Cl)cc2)C1C(=O)OCC (stereo not drawn) | 24.6% (inactive) |
| Cc1c(Br)cc(C(=O)N2CCCCCC2)c(C)c1C | 96% (active) |
| CC/S(CC1CC1(Cl)Cl)=N\S(=O)(=O)c1ccc(C)cc1 (stereo not drawn) | 9.6% (inactive) |
| O=C(CSc1nc2ccccc2o1)N1CCN(c2ccc(Cl)cc2)CC1 | 4.3% (inactive) |
| C/C(=C(\C#N)C(=O)NCCCN1CCOCC1)N(C)C | -11.3% (inactive) |
| CC(c1ccccc1)n1c(NCCCn2ccnc2)nc2c1c(=O)[nH]c(=O)n2C (stereo not drawn) | 55.9% (active) |
| CN(NC(=O)c1ccccc1)c1nc2ccccc2nc1C(F)(F)F | 35.4% (inactive) |
| c1ccc2c(c1)C(=NC1CCCCC1)NC2=NC1CCCCC1 | 4.5% (inactive) |
| CC(c1nnc(SCC(=O)Nc2sccc2C#N)n1-c1ccc(Cl)cc1)N(C)C (stereo not drawn) | 31.1% (inactive) |
| COc1ccc(C2=NOC(C(=O)NCc3ccco3)C2)cc1OC (stereo not drawn) | -4.7% (inactive) |
| CCCCNC(=O)CSc1nc2ccc(NC(=O)CSc3nnc(COc4ccccc4C)n3C)cc2s1 | 19.1% (inactive) |
| CN(C)c1nc2n(c(=O)n1)CCO2 | -6% (inactive) |
| COc1c(Cl)cc(C(=O)Nc2ccc(Cl)cn2)cc1Cl | 3.2% (inactive) |
| FC(F)(F)c1cccc(Nc2ncnc3ccccc23)c1 | 44.1% (inactive) |
| Cc1c(Nc2nc3ccccc3nc2NS(=O)(=O)c2cccs2)c(=O)n(-c2ccccc2)n1C | 1% (inactive) |
